Screening results from PubChem BioAssay.
A selection: hits, their analogues and other compounds. The true share with any hit is near 3.6%.
TRHR agonist: activates the human TRH receptor | P34981 | AID 493084 | actives 0.18% (n = 360,000) | TRHR cells, calcium flux fluo-8, FDSS agonist mode | activation, % at 2 µM
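Agonist-mode FDSS calcium read (Ex 480/Em 530, 1 s cycles) in 1536-well TRHR cells with fluo-8 dye, after 10-cycle baseline and 23 nL compound addition; TRH at EC20 (10 nM final) added afterwards for the enhancer phase.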
D1 agonist: agonists of human D1 dopamine receptor; HEK293 T-REx D1 cells, calcium flux, agonist mode; P21728; actives 1% (n = 360,000); activation, % at 2 µM
Target sequence (P21728 whole entry, looked up): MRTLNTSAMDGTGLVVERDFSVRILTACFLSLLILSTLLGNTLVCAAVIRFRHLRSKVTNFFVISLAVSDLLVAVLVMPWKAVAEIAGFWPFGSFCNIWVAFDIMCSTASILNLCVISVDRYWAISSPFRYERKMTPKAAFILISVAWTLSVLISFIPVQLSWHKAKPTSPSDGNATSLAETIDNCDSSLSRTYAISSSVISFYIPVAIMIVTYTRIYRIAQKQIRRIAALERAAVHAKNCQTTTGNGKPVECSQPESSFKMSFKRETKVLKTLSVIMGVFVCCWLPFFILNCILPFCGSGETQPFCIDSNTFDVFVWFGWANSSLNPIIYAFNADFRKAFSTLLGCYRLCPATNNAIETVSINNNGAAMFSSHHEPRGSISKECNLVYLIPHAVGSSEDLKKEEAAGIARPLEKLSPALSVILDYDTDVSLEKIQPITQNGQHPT
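Inducible HEK293 T-REx D1 cells, force-coupled to calcium signalling, were plated at 4000 cells/well with tetracycline and held overnight at 30 C. After no-wash calcium dye loading, compound-evoked calcium rise over 180 s flagged agonists.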
LDHA inh: inhibitors of human lactate dehydrogenase A | purified LDHA, NADH/diaphorase-resazurin fluorescence; hits give low values | activity change, % (values are at about 110 or 230 µM) | P00338 | actives 0.15% (n = 480,000); in the data active = activity change below about -30%; inconclusive = mostly about -25% to -30%
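LDH5 2 nM; NADH 0.06 mM, pyruvate 0.2 mM; 200 mM Tris pH 7.4, EDTA, Tween-20; 5 min RT. Detection: diaphorase 0.133 mg/mL + resazurin 37 µM, fluorescence ex540/em590 at 0 and 20 min; normalized to enzyme-free and DMSO wells.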
D1 potentiator: potentiators of human D1 dopamine receptor; P21728; HEK293 TREx D1 cells, calcium flux, dopamine EC20 potentiation; potentiation, % at 10 µM; actives 0.036% (n = 360,000); in the data active = potentiation above about 30%
TRHR enhancer: allosterically enhances the human TRH receptor. P34981. TRHR cells, fluo-8 calcium fluorescence, EC20 TRH enhancement. enhancement, % at 2 µM. actives 0.66% (n = 360,000). AID 493056; in the data active = enhancement above about 30%
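Enhancer read-out: after compound pinning and an initial kinetic agonist-mode read, an EC20 of TRH (10 nM final) was injected and fluo-8 calcium signal (Ex 480/Em 530) followed at 1 s/cycle for 100 cycles in TRHR-expressing cells.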
D1 antag: blocks dopamine activation of the human D1 receptor; P21728; HEK293 TREx D1 cells, calcium flux, dopamine EC80; hits give low values; activity change, negative = inhibition, % at 10 µM; actives 3.2% (n = 360,000); AID 504652; in the data active = activity change below about -30%
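Tetracycline-induced HEK293 Trex D1 cells, force-coupled to calcium, dye-loaded; compounds added and read 180 s, then EC80 dopamine added and calcium flux tracked kinetically another 180 s.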
Numbers stand for hits; - = inactive; ? = inconclusive; . = no result given. Cut-off read from the data, not from the text of the source, unless noted: active = activation above about 30%; inactive = the rest.

SMILES	TRHR agonist	D1 agonist	LDHA inh	D1 potentiator	TRHR enhancer	D1 antag
CN1CCC(N(C)S(=O)(=O)c2ccc(NC(=O)COc3ccc(F)cc3)cc2)CC1	-	-	-	-	-	-
Cc1cccc(Cc2c(C)nc(N3CCN(Cc4ccccc4)CC3)[nH]c2=O)c1	.	.	-	.	.	.
O=C(CCc1c[nH]c2ccccc12)Nc1ccccc1OC(F)F	.	.	-	.	.	.
Cc1ccc(Nc2ccc(C(N)=O)cc2[N+](=O)[O-])cc1C	-	-	-	-	-	-53
Cc1ccc(CC(=O)Nc2ccc(F)c([N+](=O)[O-])c2)cc1	-	-	-	-	-	-43
c1ccc(NC2=NCCN2CCCC2CCCCC2)cc1	-	32.9	-	-	-	-
Cc1ccc(SCc2ccc(C(=O)Nc3cc([N+](=O)[O-])ccc3C)cc2)cc1	-	-	-	-	-	-
COC(=O)/C=C/S(=O)(=O)c1ccc(NC(C)=O)cc1	-	-	-	-	33	-
COc1ccc(S(=O)(=O)Nc2cccc(C(C)=O)c2)cc1Br	-	-	-	-	-	-
OC(CNC1CCCCC1)COCCOc1ccc(Br)cc1 (stereo unspecified)	-	48	-	-	-	-30
Cc1nn(C)c(Oc2cccc(Cl)c2)c1C(=O)Nc1ccc(F)cc1F	-	-	-	-	-	-
C/C(=N\O)c1ccc(Cl)c(Cl)c1	-	-	-	-	-	-49
COc1ccc(S(=O)(=O)N(CC(=O)NCCN2CCOCC2)c2ccc(F)cc2)cc1	.	.	-	.	.	.
CCc1ccccc1NS(=O)(=O)c1ccc2c(c1)C(C)(C)C(=O)N2C	-	-	-	-	-	-
Cc1ccc(N2CCN(C(=O)C3CCN(S(=O)(=O)c4ccc5c(c4)oc(=O)n5C)CC3)CC2C)cc1 (stereo unspecified)	-	-	-	-	-	-44.4
Cn1cc(/C=N/NC(=O)c2cc3cc(Br)ccc3o2)c2ccccc21	-	-	-	-	-	-
CCCOc1ccc(OCCCCNC(C)CC)cc1 (stereo unspecified)	-	-	-	-	-	-54
COc1ccc(C(=O)NC2(C(F)(F)F)C(=O)NC(C)=C2C#N)cc1 (stereo unspecified)	-	-	-	-	41.1	-
O=C(Nc1ccc(Br)cc1)c1ccco1	-	-	-	-	-	-42
COc1ccccc1CN(C)C(=O)CCn1ccc2ccccc21	.	.	-	.	.	.
O=C(CCC1CCCO1)NC1CCCCC1 (stereo unspecified)	.	.	-	.	.	.
CC(C)Sc1ccc2nn(CC(=O)Nc3ccc(F)cc3Cl)c(=O)n2n1	.	.	-	.	.	.
CCCCc1noc(CN2CCC(NC(=O)c3cnn(C)c3)CC2)n1	.	.	-	.	.	.
CCN(C(=O)CSc1nnc(N2CCOCC2)n1-c1ccccc1)C1=CCCC1	.	.	-	.	.	.
CC(NC(=O)c1ccc2c(c1)N(Cc1ccc(Cl)cc1)C(=O)c1ccccc1S2=O)c1ccccc1 (stereo unspecified)	-	-	-	-	-	-35
SMILES	TRHR agonist	D1 agonist	LDHA inh	D1 potentiator	TRHR enhancer	D1 antag
Cc1ccc(OCC(=O)OCCN2C(=O)c3ccccc3C2=O)cc1C	-	-	-	-	-	-
CCc1c(C)sc(NC(=O)c2cc(C(C)C)on2)c1C#N	-	-	-	-	-	-32
Cc1ccc(C(=O)OCC(=O)Nc2cccc(F)c2)cc1C	.	.	-	.	.	.
COC(=O)c1c(NC(=O)c2ccco2)sc2c1CCN(C(C)C)C2	-	33	-	-	-	-
COc1ccccc1NC(=S)N(Cc1cccs1)C1CCCC1	-	-	-	-	-	-
Cc1c(NS(=O)(=O)c2cccc([N+](=O)[O-])c2)c(=O)n(-c2ccccc2)n1C	-	-	-	-	-	-
CCCCOc1ccc(Cn2c(=O)oc3ccc(C)cc32)cc1	-	-	-	-	-	-79
CCCSc1nsc(NC(=O)Nc2ccc(F)cc2F)n1	-	33	-	-	-	-60
O=C(Nc1ccccc1)N1CCc2c([nH]c3ccccc23)C1C(F)(F)F (stereo unspecified)	-	-	-	-	-	-
O=C(CCN1C(=O)C2C3CCC(C3)C2C1=O)OCC(=O)c1ccc(Br)cc1 (stereo unspecified)	-	-	-	-	-	-30.7
COc1ccc(-c2cnn3c(C)cc(C)nc23)cc1S(=O)(=O)NCc1ccccc1C(F)(F)F	.	.	-	.	.	.
CCc1ccc(NC(=O)Cn2nc3ccc(S(=O)(=O)C(C)(C)C)nn3c2=O)cc1	.	.	-	.	.	.
CC(C)N1C(C(=O)Nc2ncccn2)=C(O)c2ccccc2S1(=O)=O	.	.	-	.	.	.
O=C(CNc1cccc(S(=O)(=O)N2CCCCC2)c1)Nc1ccc(N2CCCC2)cc1	.	.	-	.	.	.
Cc1ccc(CN2CCC(CNC(=O)c3ccc(NC(=O)C4=CSCCO4)cc3)CC2)cc1	-	-	-	-	-	-30
Cc1ccc(NC(=O)CCNS(=O)(=O)c2ccccc2F)cc1S(=O)(=O)N1CCOCC1	-	-	-	-	-	-59
Cc1csc2ncnc(N3CCN(C(=S)Nc4ccc(F)cc4F)CC3)c12	-	-	-	-	-	-36
O=C(Cc1cccc2ccccc12)Nc1c(F)cccc1F	-	-	-	-	-	-36
Cc1ccc(Cl)cc1-n1ncc2c(NCC3CCCO3)ncnc21 (stereo unspecified)	.	.	-	.	.	.
Cc1ccc(NC(=O)CSC2=NC(C)(C)N=C2c2ccc(C)cc2)cc1	.	.	-	.	.	.
COc1ccc(Cl)cc1NC(=O)CCS(=O)(=O)c1nc(-c2cccs2)cc(C(F)(F)F)n1	-	-	-	-	-	-35
COc1cc(/C=C2\C(=N)N3N=CSC3=NC2=O)ccc1OS(=O)(=O)c1ccccc1[N+](=O)[O-]	-	-	-	-	-	-30.0
CCOc1ccc(CNC(=O)C2=Cc3cc(Br)ccc3OC2)cc1OC	-	-	-	-	-	-37.5
Cc1cc(NC(=O)Nc2cccc([N+](=O)[O-])c2)no1	-	-	-	-	-	-
O=C(O)C(c1ccccc1)N1C(=O)/C(=C\c2ccc(O)c(O)c2)SC1=S (stereo unspecified)	31.7	-	-	-	-	-
SMILES	TRHR agonist	D1 agonist	LDHA inh	D1 potentiator	TRHR enhancer	D1 antag
CCN(CC)S(=O)(=O)c1ccc2c(c1)c(=O)c(C(=O)N1CCc3ccccc3C1)cn2C	-	-	-	-	-	-37
Cc1ccc(NC(=O)Nc2cccc([N+](=O)[O-])c2)cc1F	-	32	-	-	-	-57
Cc1cc(C(=O)N/N=C/c2cccc(OC(=O)c3cccc(Br)c3)c2)n[nH]1	-	-	-	-	-	-
Cc1cccc(/N=C/c2nc(-c3ccccc3Br)oc2O)n1	-	-	-	-	-	-
CN(C)c1cccc(C(=O)N/N=C/c2ccc(Cl)s2)c1	.	.	-	.	.	.
Cc1ccc(Cl)cc1N1CCN(CC(=O)Nc2ccc(CN3CCCCC3)cc2)CC1	-	53.5	-	-	-	-48.1
CC(C(=O)N(C)CC(=O)Nc1ccccc1C(F)(F)F)N1CCN(c2cccc(Cl)c2)CC1 (stereo unspecified)	.	.	-	.	.	.
COC(=O)CCC(=O)Nc1cccc(C(=O)Nc2cccc(Cl)c2)c1	-	31.2	-	-	-	-
